In the library only some 12% were active in any assay of this set; here they are far more common.
BAZ2B block: blocks human BAZ2B | 360,000 tested, 4.4% active | Q9UIF8 | AlphaScreen BAZ2B-H3K14Ac peptide displacement | AID 504333 | Potency, µM (highest dose often 114 µM), inactives show at the top dose activity change, negative = inhibition, hits mostly inhibitors; further: on the % scale 0 is the no-effect control and ±100 the full control effect; nearly all actives have a fitted effect of over 60% in size
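AlphaScreen displacement: compounds (up to 110uM) incubated 30 min at room temperature with a preformed 50 nM BAZ2B/50 nM biotinylated H3K14Ac peptide complex in PBS pH 7.4 with Tween-20. Donor and acceptor beads at 10 ug/mL final added, 20 min light-protected before reading.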
Sfp PPTase inh: blocks B. subtilis Sfp PPTase activity. Q9F4F7. Biochemical Sfp PPTase activity, qHTS. Potency, µM, for the others: largest response in the series, negative = inhibition, actives largely listed as inhibitors. 310,000 tested, 3.5% active. AID 1490;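 further: the enzyme is Sfp with the accession as filed and its product quenches rhodamine fluorescence; 0% = enzyme reaction without inhibitor and -100% = no enzyme wells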
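Step 1, compound plus 15 nM Sfp-PPTase, 15 min, room temperature. Step 2, add rhodamine-CoA (5 uM) and BHQ-2-YbbR (12.5 uM). Step 3, read 525/598 nm fluorescence at 0 and 30 min.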
G9a inh: inhibitors of human histone lysine methyltransferase G9a; AID 504332; Potency, µM (series often up to 102 µM), for the others: at the top dose activity, negative = inhibition, most hits filed as inhibitors; 350,000 tested, 8.8% active; Q96KQ7; G9a H3K9 monomethylation, AlphaScreen, 2 h; further: on the % scale 0 is the no-effect control and ±100 the full control effect; nearly all actives have a fitted effect of over 75% in size
Target sequence (Q96KQ7 913-1193 limits assumed): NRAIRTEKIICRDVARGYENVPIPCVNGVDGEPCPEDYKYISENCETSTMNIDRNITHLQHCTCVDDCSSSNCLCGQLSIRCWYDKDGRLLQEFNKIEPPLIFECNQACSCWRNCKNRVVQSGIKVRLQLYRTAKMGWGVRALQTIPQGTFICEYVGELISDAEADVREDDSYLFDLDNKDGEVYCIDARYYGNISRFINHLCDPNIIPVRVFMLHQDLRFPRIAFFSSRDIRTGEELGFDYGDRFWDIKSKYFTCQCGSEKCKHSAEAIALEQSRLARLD
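AlphaScreen read-out: biotin-H3K9 peptide (500 nM) methylation by 20 nM enzyme with 20 uM SAM, 2 h at room temperature after 15 min compound preincubation; anti-monomethyl H3K9 antibody plus donor/acceptor beads, 10 min dark.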
HP1b chromo inh: HP1-beta chromodomain-methylated histone interaction inhibition. AlphaScreen HP1-beta / biotin-H3K9me3 peptide binding. AID 540317. Potency, µM (series often up to 114 µM), for the others: at the top dose activity change, negative = inhibition, hits mostly inhibitors. 390,000 tested, 0.56% active. P83916; further: nearly all actives have a fitted effect of over 70% in size
Target sequence (P83916 whole entry, looked up): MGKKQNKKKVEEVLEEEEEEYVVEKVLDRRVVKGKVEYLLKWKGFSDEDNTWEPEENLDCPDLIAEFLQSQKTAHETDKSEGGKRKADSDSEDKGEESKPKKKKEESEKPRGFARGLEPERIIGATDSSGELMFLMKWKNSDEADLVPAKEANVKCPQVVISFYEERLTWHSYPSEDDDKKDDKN
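AlphaScreen: HP1-beta (50 nM) preformed 30 min with biotin-H3(1-18)K9me3 peptide (50 nM) in PBS pH 7.4, 0.01% Tween-20. Compound added for 30 min at RT, then streptavidin donor/nickel chelate acceptor beads (10 ug/mL) for 30 min.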
JMJD2A Tudor: inhibitors of human JMJD2A Tudor domain | O75164 | Potency, µM (doses to about 114 µM), for the others: at the top dose activity change, negative = inhibition, usual class: inhibitors | AlphaScreen JMJD2A-Tudor / H3K4me3 peptide binding | 390,000 tested, 4.4% active; further: on the % scale 0 is the no-effect control and ±100 the full control effect; nearly all actives have a fitted effect of over 50% in size
* marks the source's active call; other numbers are inactive results; [ ] = dose if it differs, or a comment. The call rests on the fitted dose curve; in most records, active means well fitted curve in the direction sought with a large enough effect; inconclusive means small, poorly fitted or top-dose-only effect, or another doubt; inactive means no such curve, though single readings can be large; an effect the other way counts as inactive or inconclusive. Potency means the concentration at half of the fitted maximal effect.

Cc1cc(C)n(C(=O)COc2c(C)cccc2C)n1 was read as BAZ2B block 36.0%, Sfp PPTase inh 1.3%, G9a inh -1.6%[12.7 µM], HP1b chromo inh 30.8% and JMJD2A Tudor 7.8%.
Screening Cc1c(C(=O)CN2CCN(c3ccccc3)CC2)c2ccccc2n1C returned BAZ2B block inconclusive, Sfp PPTase inh -3.7%, G9a inh inconclusive, HP1b chromo inh 50.1% and JMJD2A Tudor -30.3%.
`COc1ccc(/C=N/NC(=O)CC(=O)N/N=C/c2ccc(OC)cc2)cc1` gave BAZ2B block -10.9%, Sfp PPTase inh 16.6%, G9a inh 3.1%, HP1b chromo inh 29.2% and JMJD2A Tudor -24.3%.
`COC(=O)c1ccc(NC(=O)COc2cccc3c2OC(C)(C)C3)cc1` gave BAZ2B block -8.0%, G9a inh 9.8%, HP1b chromo inh 32.1% and JMJD2A Tudor -0.7%.
Oc1ccc(C(c2nnnn2C2CCCCC2)N2CCOCC2)cc1 (stereo not drawn) was read as BAZ2B block inconclusive, Sfp PPTase inh inconclusive, G9a inh 22.4µM*, HP1b chromo inh 22.8% and JMJD2A Tudor -20.6%.
Screening O=C(Nc1ccc2oc(-c3cccnc3)nc2c1)c1cccnc1 returned BAZ2B block 10.6%, Sfp PPTase inh 19.8%, G9a inh 3.4%[59 µM], HP1b chromo inh 33.5% and JMJD2A Tudor -6.2%.
`CCN(Cc1ccccc1)C(=O)COC(=O)c1cc(S(=O)(=O)Nc2ccccc2OC)ccc1O` gave HP1b chromo inh 36.8% and JMJD2A Tudor -17.7%.
`NC(=O)[C@@H]1CCCNc2c(I)cc([N+](=O)[O-])cc2C(=O)N[C@@H](CO)C(=O)NCC(=O)N1` gave BAZ2B block -0.8%, Sfp PPTase inh 29.7%, G9a inh 79.4µM*, HP1b chromo inh 44.9% and JMJD2A Tudor -6.2%.
`C=C(CN(C)C)C(=O)c1ccc2c(c1)OCO2` gave HP1b chromo inh inconclusive and JMJD2A Tudor 14.1µM*.
`Oc1ccc(N=Nc2ccccc2)o1` gave BAZ2B block -15.8%, Sfp PPTase inh inconclusive, G9a inh 39.8µM*, HP1b chromo inh 25.6% and JMJD2A Tudor -17.1%.
`CCOc1ccc(C(c2c(O)nc(SC)n(C)c2=O)c2c(O)nc(SC)n(C)c2=O)cc1` gave BAZ2B block -5.5%, Sfp PPTase inh inconclusive, G9a inh 11.2µM*, HP1b chromo inh 45.4% and JMJD2A Tudor -16.2%.
For Cc1cccc(-n2cnc3cc([N+](=O)[O-])ccc32)c1 the results were BAZ2B block inconclusive, Sfp PPTase inh -27.1%, G9a inh 11.2µM*, HP1b chromo inh -24.4% and JMJD2A Tudor -20.5%.
O=C(Nc1nc(-c2ccccc2)cs1)c1cccc([N+](=O)[O-])c1 was read as BAZ2B block 39.8µM*, Sfp PPTase inh 0.1%, G9a inh 31.6µM*, HP1b chromo inh -25.5% and JMJD2A Tudor inconclusive.
`Cc1c(C)n(Cc2ccccc2)c2ccc(C(=O)OCCCN(C)C)cc12` gave BAZ2B block -11.6%, Sfp PPTase inh 7.3%, G9a inh 8.8%, HP1b chromo inh inconclusive and JMJD2A Tudor 39.8µM*.
Screening CCN(CCCNC(=O)c1ccc(Sc2ccc(F)cc2)c(NC(C)=O)c1)c1ccccc1 returned BAZ2B block inconclusive, G9a inh inconclusive, HP1b chromo inh -3.2% and JMJD2A Tudor 56.2µM*.
For CCOC(=O)C(C(C)C)C(N)Cc1ccc(F)cc1 (stereo not drawn) the results were BAZ2B block 50.1µM*, Sfp PPTase inh 6.1%, G9a inh -38.0%, HP1b chromo inh 4.3% and JMJD2A Tudor inconclusive.
`Cc1nc2cc(N3CCOCC3)c(NC(=O)C3CC3)cc2c(=O)n1Cc1ccccc1` gave BAZ2B block inconclusive, Sfp PPTase inh -3.5%, G9a inh 50.1µM*, HP1b chromo inh 10.8% and JMJD2A Tudor inconclusive.
`O=C(C[n+]1ccccc1)N/N=C/c1ccc(C(=O)O)cc1` gave BAZ2B block 79.4µM*, G9a inh inconclusive, HP1b chromo inh 51.8% and JMJD2A Tudor -30.1%.
Screening O=Cc1ccccc1OCc1ccc2c(c1)OCO2 returned BAZ2B block 62.2%, Sfp PPTase inh 1.4%, HP1b chromo inh 75.5% and JMJD2A Tudor 26.8%.
`COc1ccc(O[C@H]2C=C[C@@H](c3ccccc3)O[C@H]2COC(=O)NCc2cccc3ccccc23)cc1` gave Sfp PPTase inh -1.1%.
`Cc1onc(CO)c1C(=O)Nc1nccs1` gave BAZ2B block -16.5%, Sfp PPTase inh 6.1%, G9a inh 1.1%, HP1b chromo inh 34.8% and JMJD2A Tudor -8.3%.
For CC(C)(C)c1n[nH]c(=S)n(N)c1=O the results were BAZ2B block inconclusive, Sfp PPTase inh inconclusive, G9a inh 9.2%[12.7 µM], HP1b chromo inh -21.8% and JMJD2A Tudor 5.01µM*.
Screening CCN1C(=O)c2cccc3c(N)ccc(c23)C1=O returned BAZ2B block 3.3%, Sfp PPTase inh -14.4%, G9a inh 50.1µM*, HP1b chromo inh 57.8% and JMJD2A Tudor 2.8%.
`CCOC(=O)COc1ccccc1C1C(C(=O)OC)=C(C)NC2=C1C(=O)c1ccccc12` (stereo not drawn) gave BAZ2B block 39.8µM*, G9a inh 12.6µM*, HP1b chromo inh inconclusive and JMJD2A Tudor 39.8µM*.
Screening COc1ccc(OCC(=O)N/N=C/c2ccc(OC)c(OC)c2C(=O)O)cc1 returned BAZ2B block -2.6%, Sfp PPTase inh 1.0%, G9a inh 1.6%[59 µM], HP1b chromo inh 34.1% and JMJD2A Tudor 2.8%.
Screening CCCNC(=O)CSc1nccn1Cc1ccco1 returned BAZ2B block -2.9%, Sfp PPTase inh -7.8%, G9a inh 17.4%[59 µM], HP1b chromo inh 16.4% and JMJD2A Tudor 0.7%.
For O=C(O)c1ccc(Nc2ccc3nonc3c2[N+](=O)[O-])cc1 the results were BAZ2B block -8.7%, Sfp PPTase inh 11.6%, G9a inh 4.8%, HP1b chromo inh 22.6% and JMJD2A Tudor -6.8%.
Screening CCC1Oc2ccccc2N(CC(=O)NC2CCCCC2)C1=O (stereo not drawn) returned BAZ2B block -8.6%, Sfp PPTase inh 11.6%, G9a inh 12.8%, HP1b chromo inh 32.0% and JMJD2A Tudor -7.5%.
`CN(C)c1ccc(C(=O)NNC(=O)C23CC4CC(CC(C4)C2)C3)cc1` gave HP1b chromo inh 26.2% and JMJD2A Tudor -11.6%.
For O=C(NCc1n[nH]c(=S)n1Cc1ccccc1)c1ccc(Cl)cc1Cl the results were BAZ2B block -14.0%, Sfp PPTase inh 4.3%, G9a inh inconclusive, HP1b chromo inh 32.8% and JMJD2A Tudor -29.9%.

High-throughput results deposited in PubChem by National Center for Advancing Translational Sciences (NCATS).
